From PubChem BioAssay AID2284122 (EPA ToxCast)
The source made the active and inactive calls. Rule for the calls: active = hit-call score of the fitted dose curve at least 0.9, where 1 is the maximum; inactive = score below 0.9.

What follows are molecules tested against human TRKA Receptor Tyrosine Kinase, NTRK1 (gene 4914) (UniProt P04629) (assay: ERF_FR_ENZ_hNTRK1: Eurofins (ERF) Enzymatic Radiometric [Km ATP] KinaseProfiler LeadHunter Assay for human TRKA Receptor Tyrosine Kinase).
human TRKA Receptor Tyrosine Kinase, NTRK1 (gene 4914), sequence (P04629 whole entry, looked up): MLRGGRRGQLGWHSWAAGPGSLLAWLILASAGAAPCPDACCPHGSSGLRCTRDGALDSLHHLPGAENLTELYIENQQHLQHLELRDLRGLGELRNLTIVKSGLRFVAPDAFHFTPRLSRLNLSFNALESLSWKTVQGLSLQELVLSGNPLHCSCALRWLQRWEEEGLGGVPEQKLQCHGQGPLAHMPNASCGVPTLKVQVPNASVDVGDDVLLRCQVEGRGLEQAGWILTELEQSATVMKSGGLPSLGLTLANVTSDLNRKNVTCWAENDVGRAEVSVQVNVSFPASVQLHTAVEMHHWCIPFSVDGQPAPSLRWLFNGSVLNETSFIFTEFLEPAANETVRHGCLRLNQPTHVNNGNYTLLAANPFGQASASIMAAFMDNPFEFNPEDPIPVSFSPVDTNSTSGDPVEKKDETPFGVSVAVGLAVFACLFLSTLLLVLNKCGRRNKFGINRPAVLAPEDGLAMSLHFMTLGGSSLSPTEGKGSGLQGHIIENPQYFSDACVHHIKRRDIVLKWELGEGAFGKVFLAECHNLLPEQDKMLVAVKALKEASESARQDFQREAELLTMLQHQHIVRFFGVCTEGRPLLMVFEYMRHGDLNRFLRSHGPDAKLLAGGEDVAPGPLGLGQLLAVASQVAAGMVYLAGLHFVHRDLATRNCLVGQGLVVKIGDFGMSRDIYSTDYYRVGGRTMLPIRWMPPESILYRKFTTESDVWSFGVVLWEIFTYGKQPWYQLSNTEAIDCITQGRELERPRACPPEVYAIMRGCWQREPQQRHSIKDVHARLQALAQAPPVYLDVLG
Protocol: ERF_FR_ENZ_hNTRK1 is a biochemical, single-readout assay that uses extracted gene-proteins in a cell-free assay. Measurements were taken 0.16 hour after chemical dosing in a 96-well plate. See TRKA Human RTK Kinase Enzymatic LANCE Assay [Km ATP], Cerep.ERF_FR_ENZ_hNTRK1 is an assay component calculated from the ERF_FR_ENZ_hNTRK1 assay. It is designed to measure enzyme activity using a type of enzyme reporter as detected by fluorescence intensity with LANCE technology.Data from the assay component ERF_FR_ENZ_hNTRK1 was analyzed at the assay endpoint, ERF_FR_ENZ_hNTRK1, in the positive analysis fitting direction relative to DMSO as the negative control and baseline of activity. Using a type of enzyme reporter, loss-of-signal activity can be used to understand changes in enzymatic activity as they relate to gene NTRK1. To generalize the intended target to other relatable targets, this assay endpoint is annotated to the kinase intended target family, where the subfamily is receptor tyrosine kinase.
TrkA (h) is incubated with 8 mM MOPS pH 7.0, 0.2 mM EDTA, 250 uM […], 10 mM MgAcetate and [g- 33P]-ATP (specific activity and concentration as required). The reaction is initiated by the addition of the Mg/ATP mix. After incubation for 40 minutes at room temperature, the reaction is stopped by the addition of phosphoric acid to a concentration of 0.5%. An aliquot of the reaction is then spotted onto a filter and washed four times for 4 minutes in 0.425% phosphoric acid and once in methanol prior to drying and scintillation counting.Compound should be supplied in 100% DMSO.We require a stock solution at a concentration of at least 50x higher than the Final Assay Concentration of your cpd. A 10mM stock is also acceptable.When ordering fewer than 60 kinase assays, we need 120uL of 50x concentrated stock. For more than 60 assays, we need 420 uL of 50xcc stock. Please apply the conversion if you provide 10mM stock solution or compounds in powder form (pre-weighed is required) From 50 cpds supplied as solids, the TAT will be extended.
In the case of `COc1cc(CCC(=O)CC(=O)CCc2ccc(O)c(OC)c2)ccc1O`, the outcome is reported as “inactive”. `O=C(/C=C/c1ccc(O)cc1)CC(=O)/C=C/c1ccc(O)cc1` was tested, and the outcome was “inactive”. For `COc1cc(/C=C/C(=O)CC(=O)/C=C/c2ccc(O)c(OC)c2)ccc1O`, the AC50 was 3.85 µM (active).
